Results filed as inconclusive are left out. Calls of active or inactive are those of the source. How the source made its calls: active means hit-call score of the fitted dose curve at least 0.9, where 1 is the maximum; inconclusive means response in the unintended direction; inactive means score below 0.9.
Tests used:
[1] = biological target: human Vascular Endothelial Growth Factor Receptor 1 (VEGFR1), FLT1 (gene 2321) (UniProt P17948); assay: NVS_ENZ_hVEGFR1: NovaScreen (NVS) Enzymatic Assay for human Vascular Endothelial Growth Factor Receptor 1 (VEGFR1) (AID 2283226)
Method in brief: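 Cell-free assay of recombinant human VEGFR1 kinase with substrate, measured 1 h after dosing; fluorescence with electrophoretic mobility-shift separation of substrate and product, referenced to DMSO; primary screen at 25 uM in duplicate, actives then run in concentration series.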

[2] = biological target: human Vascular Endothelial Growth Factor Receptor 3 (VEGFR3), FLT4 (gene 2324) (UniProt P35916); assay: NVS_ENZ_hVEGFR3: NovaScreen (NVS) Enzymatic Assay for human Vascular Endothelial Growth Factor Receptor 3 (VEGFR3) (AID 2283229)
Method in brief: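 Cell-free recombinant VEGFR3 kinase reaction with fluorescent substrate, read 1 h after dosing by electrophoretic mobility shift separation of substrate and product. Single-concentration duplicate screen at 25 uM, then concentration-response up to 50 uM; loss of activity versus DMSO.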

[3] = biological target: human Vascular Endothelial Growth Factor Receptor 2 (VEGFR2), KDR (gene 3791) (UniProt P35968); assay: NVS_ENZ_hVEGFR2: NovaScreen (NVS) Enzymatic Assay for human Vascular Endothelial Growth Factor Receptor 2 (VEGFR2) (AID 2283230)
Method in brief: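 Cell-free recombinant VEGFR2 kinase, fluorescent substrate with electrophoretic mobility-shift separation; read 1 h after dosing. Screened at 25 uM in duplicate, hits to concentration-response up to 50 uM; loss-of-signal versus DMSO.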

[4] = biological target: rat Catechol-O-Methyl Transferase (COMT), Comt (gene 24267) (UniProt P22734); assay: NVS_ENZ_rCOMT: NovaScreen (NVS) Enzymatic Assay for rat Catechol-O-Methyl Transferase (COMT) (AID 2283235)
Method in brief: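 Cell-free enzyme activity with protein extracted from rat dorsal striatum, measured by HPLC with absorbance detection. Compounds screened at 25 uM in duplicate; actives then run in concentration-response up to 50 uM, loss of signal versus DMSO.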

[5] = biological target: human Serotonin, 5-Hydroxytryptamine Receptor 2A (5HT2A), HTR2A (gene 3356) (UniProt P28223); assay: NVS_GPCR_h5HT2A: NovaScreen (NVS) G Protein-Coupled Receptor Assay for human Serotonin, 5-Hydroxytryptamine Receptor 2A (5HT2A) (AID 2283249)
Method in brief: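 Human cortex membranes, cell-free radioligand binding; filter-based scintillation read 1.5 h after dosing. Duplicate screen at 25 uM first; displacement of specific binding (loss of signal) versus DMSO.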

[6] = system: rat Monoamine Oxidase, MAO-A, Peripheral (MAOAP), gene 29253; assay: NVS_ENZ_rMAOAP: NovaScreen (NVS) Enzymatic Assay for rat Monoamine Oxidase, MAO-A, Peripheral (MAOAP) (AID 2283237)
Method in brief: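 Rat liver mitochondrial membranes served as the MAO-A source, with enzyme activity measured by radiometric scintillation counting 1.17 hours after dosing. Loss of signal was fitted against DMSO; primary screen used 25 uM in duplicate, follow-up used concentration series.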

[7] = biological target: Adenosine receptor A1 (Bos taurus) (UniProt P28190); assay: NVS_GPCR_bAdoR_NonSelective: NovaScreen (NVS) G Protein-Coupled Receptor Assay for bovine Adenosine Receptor (AdoR), Non-selective Binding (AID 2283244)
Method in brief: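 Bovine striatal membranes, radioligand displacement binding, 1 h after dosing, filter-based scintillation counting. Screened in duplicate at 25 uM, then concentration-response up to 50 uM; loss of specific binding relative to DMSO.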

[8] = system: bovine Histamine 1 Receptor (H1), gene 281231; assay: NVS_GPCR_bH1: NovaScreen (NVS) G Protein-Coupled Receptor Assay for bovine Histamine 1 Receptor (H1) (AID 2283246)
Method in brief: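 Radioligand displacement on bovine cerebellar membranes, 1 h after dosing, filter-based scintillation read-out; loss of signal vs DMSO. Duplicate single-concentration screen at 25 uM, then concentration-response up to 50 uM for hits.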

[9] = biological target: rat Monoamine Oxidase, MAO-B, Central (MAOBC), Maob (gene 25750) (UniProt P19643); assay: NVS_ENZ_rMAOBC: NovaScreen (NVS) Enzymatic Assay for rat Monoamine Oxidase, MAO-B, Central (MAOBC) (AID 2283238)
Method in brief: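 MAO-B activity in rat brain tissue preparation, cell-free, measured radiometrically by scintillation counting 1.17 h after dosing. Screened in duplicate at 25 uM; actives then in concentration-response up to 50 uM. Loss of signal versus DMSO scored.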

[10] = system: rat Monoamine Oxidase, MAO-A, Central (MAOAC), gene 29253; assay: NVS_ENZ_rMAOAC: NovaScreen (NVS) Enzymatic Assay for rat Monoamine Oxidase, MAO-A, Central (MAOAC) (AID 2283243);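 further: potency refers to inhibition seen as signal drop below DMSO baseline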
Method in brief: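 Rat brain tissue extract served as the cell-free enzyme source; activity was measured by radiometric scintillation counting 1.5 hours after compound addition. Loss of signal relative to DMSO baseline indicated inhibition; primary screen at 25 uM in duplicate.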

[11] = biological target: bovine Dopamine Receptor (DR), Non-selective Binding, DRD1 (gene 281125) (UniProt Q95136); assay: NVS_GPCR_bDR_NonSelective: NovaScreen (NVS) G Protein-Coupled Receptor Assay for bovine Dopamine Receptor (DR), Non-selective Binding (AID 2283241)
Method in brief: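 Bovine striatal membranes; radioligand displacement read by filtration and scintillation counting 1 h after dosing, loss of signal vs DMSO. Screened in duplicate at 25 uM, then concentration-response for hits.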

[12] = system: guinea pig Leukotriene B4 Receptor (LTB4), gene 100379538; assay: NVS_GPCR_gLTB4: NovaScreen (NVS) G Protein-Coupled Receptor Assay for guinea pig Leukotriene B4 Receptor (LTB4) (AID 2283247)
Method in brief: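 Radioligand displacement on guinea pig spleen membranes, filter-based scintillation counting 2 h after dosing. Primary duplicate single point at 25 uM; hits over threshold (e.g. 30% inhibition) run in concentration-response up to 50 uM, DMSO baseline.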

[13] = NVS_GPCR_bNPY_NonSelective: NovaScreen (NVS) G Protein-Coupled Receptor Assay for bovine Neuropeptide Y (NPY) Receptor, Non-selective Binding (AID 2283245)
Method in brief: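 Bovine hippocampal membranes incubated 1 hour with radioligand and test chemical. Bound ligand measured by filter-based scintillation counting. Single-concentration screen at 25 uM in duplicate, then concentration-response up to 50 uM.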

[14] = biological target: sheep Cyclooxygenase-1 (Cox1), PTGS1 (gene 443551) (UniProt P05979); assay: NVS_ENZ_oCOX1: NovaScreen (NVS) Enzymatic Assay for sheep Cyclooxygenase-1 (Cox1) (AID 2283239);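 further: actives reduce cyclooxygenase activity so potencies are for inhibitors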
Method in brief: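 Cell-free colorimetric assay of enzyme activity in a native extract of ovine seminal vesicles. Absorbance was read 0.66 hour after compound addition. Loss of signal relative to the DMSO negative control was scored, with actives from the 25 uM duplicate primary screen retested in concentration series.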

[15] = biological target: rat Constitutive Nitric Oxide Synthase (CNOS), Nos1 (gene 24598) (UniProt P29476); assay: NVS_ENZ_rCNOS: NovaScreen (NVS) Enzymatic Assay for rat Constitutive Nitric Oxide Synthase (CNOS) (AID 2283236)
Method in brief: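 Enzyme activity in rat brain membrane preparation, read 1 h after dosing by filter-based radiometric scintillation counting. Primary screen in duplicate at 25 uM; actives (e.g., ≥30% inhibition) then run in concentration-response up to 50 uM.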

[16] = biological target: rat Monoamine Oxidase, MAO-B, Peripheral (MAOBP), Maob (gene 25750) (UniProt P19643); assay: NVS_ENZ_rMAOBP: NovaScreen (NVS) Enzymatic Assay for rat Monoamine Oxidase, MAO-B, Peripheral (MAOBP) (AID 2283242)
Sequence of rat Monoamine Oxidase, MAO-B, Peripheral (MAOBP), Maob (gene 25750) (P19643 whole entry, looked up): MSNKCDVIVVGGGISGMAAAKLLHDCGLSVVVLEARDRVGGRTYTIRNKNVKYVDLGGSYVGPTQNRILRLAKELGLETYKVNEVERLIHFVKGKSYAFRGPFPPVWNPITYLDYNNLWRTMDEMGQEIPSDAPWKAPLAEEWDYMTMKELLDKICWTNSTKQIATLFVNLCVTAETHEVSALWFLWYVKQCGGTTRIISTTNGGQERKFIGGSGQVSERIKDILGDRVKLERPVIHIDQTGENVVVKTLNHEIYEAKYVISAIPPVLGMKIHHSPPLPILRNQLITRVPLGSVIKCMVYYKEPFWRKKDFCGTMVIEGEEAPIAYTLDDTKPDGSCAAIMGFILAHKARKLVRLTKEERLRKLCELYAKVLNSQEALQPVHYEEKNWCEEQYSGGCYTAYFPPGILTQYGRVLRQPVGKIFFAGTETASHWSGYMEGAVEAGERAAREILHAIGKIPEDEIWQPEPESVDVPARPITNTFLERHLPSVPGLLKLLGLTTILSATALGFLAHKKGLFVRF

Sequence of rat Monoamine Oxidase, MAO-B, Central (MAOBC), Maob (gene 25750) (P19643 whole entry, looked up): as above
Sequence of bovine Dopamine Receptor (DR), Non-selective Binding, DRD1 (gene 281125) (Q95136 whole entry, looked up): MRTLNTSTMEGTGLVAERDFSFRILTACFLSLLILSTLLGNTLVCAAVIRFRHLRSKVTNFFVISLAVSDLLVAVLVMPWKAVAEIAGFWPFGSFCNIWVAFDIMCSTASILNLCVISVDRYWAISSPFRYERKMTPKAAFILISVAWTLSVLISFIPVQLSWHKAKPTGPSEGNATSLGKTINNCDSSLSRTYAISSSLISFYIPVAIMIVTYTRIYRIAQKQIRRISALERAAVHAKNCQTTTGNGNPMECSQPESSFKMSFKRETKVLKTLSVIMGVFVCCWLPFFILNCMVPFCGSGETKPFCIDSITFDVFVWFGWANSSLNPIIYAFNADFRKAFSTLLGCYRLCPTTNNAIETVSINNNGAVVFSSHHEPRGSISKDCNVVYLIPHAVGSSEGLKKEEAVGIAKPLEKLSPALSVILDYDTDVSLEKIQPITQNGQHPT
Sequence of rat Constitutive Nitric Oxide Synthase (CNOS), Nos1 (gene 24598) (P29476 whole entry, looked up): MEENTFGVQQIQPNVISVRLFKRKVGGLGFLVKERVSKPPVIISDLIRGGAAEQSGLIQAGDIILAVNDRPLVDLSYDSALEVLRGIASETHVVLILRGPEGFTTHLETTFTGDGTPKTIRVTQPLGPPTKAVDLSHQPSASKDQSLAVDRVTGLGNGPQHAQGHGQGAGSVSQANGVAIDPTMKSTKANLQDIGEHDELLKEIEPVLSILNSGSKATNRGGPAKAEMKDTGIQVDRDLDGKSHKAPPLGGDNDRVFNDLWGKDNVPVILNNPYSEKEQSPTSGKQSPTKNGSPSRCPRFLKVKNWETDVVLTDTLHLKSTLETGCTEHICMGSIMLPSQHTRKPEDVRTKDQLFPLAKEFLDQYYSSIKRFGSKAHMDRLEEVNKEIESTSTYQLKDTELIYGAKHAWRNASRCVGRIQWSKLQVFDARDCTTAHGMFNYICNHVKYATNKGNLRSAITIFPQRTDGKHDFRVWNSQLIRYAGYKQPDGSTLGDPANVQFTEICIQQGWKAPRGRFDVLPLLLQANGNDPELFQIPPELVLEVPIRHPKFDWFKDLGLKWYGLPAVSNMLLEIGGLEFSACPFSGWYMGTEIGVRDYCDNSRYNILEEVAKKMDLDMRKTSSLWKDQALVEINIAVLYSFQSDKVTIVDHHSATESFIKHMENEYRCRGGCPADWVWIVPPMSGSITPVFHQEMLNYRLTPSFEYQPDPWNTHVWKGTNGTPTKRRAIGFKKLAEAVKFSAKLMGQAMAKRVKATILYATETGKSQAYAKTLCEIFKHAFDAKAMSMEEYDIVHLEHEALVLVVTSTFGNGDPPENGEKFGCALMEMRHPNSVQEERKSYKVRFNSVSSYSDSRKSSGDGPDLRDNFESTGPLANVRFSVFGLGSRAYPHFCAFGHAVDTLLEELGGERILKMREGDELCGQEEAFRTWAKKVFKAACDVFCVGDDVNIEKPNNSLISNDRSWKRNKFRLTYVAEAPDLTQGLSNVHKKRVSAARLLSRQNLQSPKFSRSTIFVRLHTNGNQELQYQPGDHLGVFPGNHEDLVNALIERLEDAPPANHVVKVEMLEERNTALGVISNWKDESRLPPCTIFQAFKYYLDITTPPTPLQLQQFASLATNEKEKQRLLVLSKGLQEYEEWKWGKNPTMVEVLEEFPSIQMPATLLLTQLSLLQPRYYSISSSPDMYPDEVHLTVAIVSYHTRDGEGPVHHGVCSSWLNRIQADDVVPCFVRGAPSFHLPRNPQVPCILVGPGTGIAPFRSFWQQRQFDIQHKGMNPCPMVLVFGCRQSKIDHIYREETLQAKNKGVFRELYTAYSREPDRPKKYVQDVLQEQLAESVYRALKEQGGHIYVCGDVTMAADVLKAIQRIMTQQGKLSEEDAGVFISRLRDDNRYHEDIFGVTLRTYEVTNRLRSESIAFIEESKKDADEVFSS
Sequence of rat Catechol-O-Methyl Transferase (COMT), Comt (gene 24267) (P22734 whole entry, looked up): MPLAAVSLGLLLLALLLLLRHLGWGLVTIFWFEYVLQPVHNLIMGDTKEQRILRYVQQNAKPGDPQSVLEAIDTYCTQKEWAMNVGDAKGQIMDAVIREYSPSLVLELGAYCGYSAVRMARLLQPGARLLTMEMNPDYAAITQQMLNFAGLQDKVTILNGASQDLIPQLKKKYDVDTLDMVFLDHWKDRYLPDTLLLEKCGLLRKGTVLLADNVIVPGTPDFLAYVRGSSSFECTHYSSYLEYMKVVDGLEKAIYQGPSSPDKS
Sequence of Adenosine receptor A1 (Bos taurus) (P28190 whole entry, looked up): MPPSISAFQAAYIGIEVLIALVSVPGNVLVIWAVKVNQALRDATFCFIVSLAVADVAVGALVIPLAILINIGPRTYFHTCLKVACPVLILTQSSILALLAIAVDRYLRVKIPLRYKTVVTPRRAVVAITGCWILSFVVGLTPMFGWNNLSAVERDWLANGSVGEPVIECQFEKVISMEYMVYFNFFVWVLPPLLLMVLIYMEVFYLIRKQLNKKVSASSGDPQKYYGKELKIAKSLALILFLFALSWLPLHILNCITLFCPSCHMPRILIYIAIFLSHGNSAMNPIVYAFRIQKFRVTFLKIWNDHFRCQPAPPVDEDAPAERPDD
Sequence of sheep Cyclooxygenase-1 (Cox1), PTGS1 (gene 443551) (P05979 whole entry, looked up): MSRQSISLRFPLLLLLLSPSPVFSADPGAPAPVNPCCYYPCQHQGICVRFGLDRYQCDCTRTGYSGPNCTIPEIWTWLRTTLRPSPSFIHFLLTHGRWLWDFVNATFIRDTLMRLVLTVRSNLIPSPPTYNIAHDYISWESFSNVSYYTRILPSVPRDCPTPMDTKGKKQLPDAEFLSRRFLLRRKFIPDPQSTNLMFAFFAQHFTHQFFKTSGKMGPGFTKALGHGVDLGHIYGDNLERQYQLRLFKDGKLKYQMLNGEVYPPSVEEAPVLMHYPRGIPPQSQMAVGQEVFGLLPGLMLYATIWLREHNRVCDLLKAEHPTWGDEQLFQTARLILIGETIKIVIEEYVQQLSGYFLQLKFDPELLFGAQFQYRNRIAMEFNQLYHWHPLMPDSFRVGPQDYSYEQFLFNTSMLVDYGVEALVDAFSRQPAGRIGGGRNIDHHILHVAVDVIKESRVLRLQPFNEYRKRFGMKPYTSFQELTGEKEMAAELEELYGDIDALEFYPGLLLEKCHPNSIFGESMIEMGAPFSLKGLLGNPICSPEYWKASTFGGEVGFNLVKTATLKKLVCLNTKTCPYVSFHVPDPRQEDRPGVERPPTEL
Sequence of human Vascular Endothelial Growth Factor Receptor 1 (VEGFR1), FLT1 (gene 2321) (P17948 whole entry, looked up): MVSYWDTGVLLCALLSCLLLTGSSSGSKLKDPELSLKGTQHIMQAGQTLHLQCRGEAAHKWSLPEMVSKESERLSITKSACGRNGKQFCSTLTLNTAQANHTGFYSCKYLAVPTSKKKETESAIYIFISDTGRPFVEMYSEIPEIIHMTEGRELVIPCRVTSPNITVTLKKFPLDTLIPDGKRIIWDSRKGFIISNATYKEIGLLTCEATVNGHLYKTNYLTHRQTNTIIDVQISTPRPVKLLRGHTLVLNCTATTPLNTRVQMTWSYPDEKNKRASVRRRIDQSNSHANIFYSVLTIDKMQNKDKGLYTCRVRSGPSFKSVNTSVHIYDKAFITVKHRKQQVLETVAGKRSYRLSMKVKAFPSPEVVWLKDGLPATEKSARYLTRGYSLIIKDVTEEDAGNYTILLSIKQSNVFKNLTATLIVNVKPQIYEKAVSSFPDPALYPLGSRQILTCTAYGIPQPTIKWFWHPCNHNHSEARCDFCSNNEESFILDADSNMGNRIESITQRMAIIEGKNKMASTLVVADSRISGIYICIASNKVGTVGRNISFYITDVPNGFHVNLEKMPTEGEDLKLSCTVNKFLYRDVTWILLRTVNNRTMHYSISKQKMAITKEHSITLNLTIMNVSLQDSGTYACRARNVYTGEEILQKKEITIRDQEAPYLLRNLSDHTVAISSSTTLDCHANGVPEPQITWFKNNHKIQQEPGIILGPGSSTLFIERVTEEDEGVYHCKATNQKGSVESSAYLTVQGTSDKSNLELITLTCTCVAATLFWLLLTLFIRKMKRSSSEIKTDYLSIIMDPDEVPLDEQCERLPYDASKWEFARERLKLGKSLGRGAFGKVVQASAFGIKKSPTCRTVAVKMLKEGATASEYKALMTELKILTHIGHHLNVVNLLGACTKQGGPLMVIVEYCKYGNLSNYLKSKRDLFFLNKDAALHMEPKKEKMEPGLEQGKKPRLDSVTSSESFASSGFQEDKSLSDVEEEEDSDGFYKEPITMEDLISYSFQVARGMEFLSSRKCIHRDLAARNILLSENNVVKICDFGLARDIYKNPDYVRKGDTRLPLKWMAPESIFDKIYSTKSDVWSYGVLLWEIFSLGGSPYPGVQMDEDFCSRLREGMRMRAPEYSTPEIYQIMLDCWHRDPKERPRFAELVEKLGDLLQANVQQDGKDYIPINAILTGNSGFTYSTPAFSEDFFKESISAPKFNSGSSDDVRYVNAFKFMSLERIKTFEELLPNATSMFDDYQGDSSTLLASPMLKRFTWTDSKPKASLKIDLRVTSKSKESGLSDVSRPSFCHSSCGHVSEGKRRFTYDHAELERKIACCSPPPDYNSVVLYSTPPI

Question: Which outcome [1] does the source give for `C=CCOC(=O)C(C)(C)OC(=O)c1cc(-n2c(=O)cc(C(F)(F)F)n(C)c2=O)ccc1Cl` here?
Answer: inactive

Question: Which outcome [2] does the source give for `CS(=O)(=O)c1ccc(C(=O)C2C(=O)CCCC2=O)c([N+](=O)[O-])c1` here?
Answer: inactive

Question: For `Clc1nc(Cl)nc(Nc2ccccc2Cl)n1`, which outcome [3] is on record?
Answer: inactive

Question: Which outcome [4] does the source give for `CCOP(=O)(OCC)Oc1nc(Cl)c(Cl)cc1Cl` here?
Answer: inactive

Question: What does the source list for `O=C1C2CC=CCC2C(=O)N1SC(Cl)(Cl)Cl` (stereo not drawn)?
Answer: outcome [4]: inactive; outcome [5]: inactive

Question: For `CC(C)N1C(=O)N(c2ccccc2)CSC1=NC(C)(C)C`, which outcome [6] is on record?
Answer: inactive

Question: Which results are given for `COP(=S)(OC)SCn1nnc2ccccc2c1=O`?
Answer: outcome [6]: inactive; AC50 [7]: 8.1 µM (active); AC50 [8]: 2.4 µM (active)

Question: Which AC50 [9] does the source give for `CNC(=O)Oc1cccc2ccccc12` here?
Answer: 6.28 µM (active)

Question: And the AC50 [10]?
Answer: 13.8 µM (active)

Question: Which outcome [9] does the source give for `Cc1ccc(N=CN(C)C=Nc2ccc(C)cc2C)c(C)c1` here?
Answer: inactive

Question: And the AC50 [10]?
Answer: 1.66 µM (active)

Question: With `CCCN(CC)CC1COC2(CCC(C(C)(C)C)CC2)O1` (stereo not drawn) as the molecule, how does the outcome [11] read?
Answer: inactive

Question: For `CCN(CC)C(=O)C(C)Oc1cccc2ccccc12` (stereo not drawn), which outcome [12] is on record?
Answer: inactive

Question: Which AC50 [4] does the source give for `Cc1nc(N(C)C)nc(OC(=O)N(C)C)c1C` here?
Answer: 0.991 µM (active)

Question: What about the AC50 [6] of the same molecule?
Answer: 10.4 µM (active)

Question: And the AC50 [10]?
Answer: 12.8 µM (active)

Question: With `COP(=S)(OC)Oc1ccc([N+](=O)[O-])c(C)c1` as the molecule, how does the outcome [10] read?
Answer: inactive

Question: Which outcome [9] does the source give for `N#Cc1c[nH]cc1-c1cccc2c1OC(F)(F)O2` here?
Answer: inactive

Question: What about the outcome [10] of the same molecule?
Answer: inactive

Question: And the outcome [13]?
Answer: inactive

Question: With `C=C(C)CN(CC)c1c([N+](=O)[O-])cc(C(F)(F)F)cc1[N+](=O)[O-]` as the molecule, how does the outcome [12] read?
Answer: inactive

Question: With `CNC(=O)N(C)c1nnc(C(C)(C)C)s1` as the molecule, how does the outcome [14] read?
Answer: inactive

Question: With `CC1(C)CCC(=Cc2ccc(Cl)cc2)C1(O)Cn1cncn1` (stereo not drawn) as the molecule, how does the outcome [9] read?
Answer: inactive

Question: Which AC50 [10] does the source give for `Nc1c(Cl)c(F)nc(OCC(=O)O)c1Cl` here?
Answer: 46.8 µM (active)

Question: With `COCC(C)N(C(=O)CCl)c1c(C)csc1C` (stereo not drawn) as the molecule, how does the outcome [14] read?
Answer: inactive

Question: Which outcome [7] does the source give for `CCC(C)n1c(=O)[nH]c(C)c(Br)c1=O` (stereo not drawn) here?
Answer: inactive

Question: And the outcome [8]?
Answer: inactive

Question: With `COc1ccc(-c2ccccc2)cc1NNC(=O)OC(C)C` as the molecule, how does the outcome [15] read?
Answer: inactive

Question: And the AC50 [6]?
Answer: 0.31 µM (active)

Question: What about the AC50 [9] of the same molecule?
Answer: 0.0452 µM (active)

Question: And the AC50 [16]?
Answer: 0.139 µM (active)

Question: And the AC50 [10]?
Answer: 0.599 µM (active)

Question: With `CN=C=S` as the molecule, how does the outcome [15] read?
Answer: inactive

Question: What about the outcome [16] of the same molecule?
Answer: inactive

Question: For `CCOP(=S)(OCC)Oc1nc(Cl)n(C(C)C)n1`, which outcome [13] is on record?
Answer: inactive

Question: For `CC(C)=CC1C(C(=O)OCc2coc(Cc3ccccc3)c2)C1(C)C` (stereo not drawn), which outcome [11] is on record?
Answer: inactive

Question: And the AC50 [12]?
Answer: 6.5 µM (active)

Question: For `CC(C)NC(=O)N1CC(=O)N(c2cc(Cl)cc(Cl)c2)C1=O`, which AC50 [15] is on record?
Answer: 25 µM (active)

Question: And the outcome [11]?
Answer: inactive

Question: Which results are given for `CCN(CC)c1nc(C)cc(OP(=S)(OC)OC)n1`?
Answer: outcome [15]: inactive; outcome [12]: inactive

Question: For `COc1cc(OC)nc(NC(=O)NS(=O)(=O)c2ncccc2OCC(F)(F)F)n1`, which outcome [6] is on record?
Answer: inactive

Question: Which outcome [4] does the source give for `O=P(O)(O)CCCl` here?
Answer: inactive

Question: With `Cc1cc(C)nc(Nc2ccccc2)n1` as the molecule, how does the outcome [10] read?
Answer: inactive

Question: Which AC50 [9] does the source give for `N#Cc1c(Cl)cccc1Cl` here?
Answer: 25 µM (active)

Question: What about the outcome [10] of the same molecule?
Answer: inactive

Question: Which results are given for `COC(=O)c1c(C(F)F)nc(C(F)(F)F)c(C2=NCCS2)c1CC(C)C`?
Answer: outcome [15]: inactive; outcome [6]: inactive

Question: With `CCCCC(C#N)(Cn1cncn1)c1ccc(Cl)cc1` (stereo not drawn) as the molecule, how does the outcome [6] read?
Answer: inactive

Question: For `O=C(Nc1ccccc1-c1ccc(Cl)cc1)c1cccnc1Cl`, which outcome [16] is on record?
Answer: inactive

From PubChem BioAssay (EPA / NIEHS)
